Measured values: the supplement of paper PMC10849652
Of roughly 8,800 targets only a part is listed; those with a hit were picked by preference. About 0.5% of all pairs of compound and target were hits.

Tests used:
Test in all cases: log2 fold change, soluble protein after heating vs DMSO (PISA); higher = thermal stabilisation; K562 lysate, 10 uM; active = over 0.2 and 3.5 SD of the protein, either way, in both replicates (recomputed)
erlotinib = compound: C#Cc1cccc(Nc2ncnc3cc(OCCOC)c(OCCOC)cc23)c1 [erlotinib]
Method in brief: (§1)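 K562 pellets were dounce-homogenised in PBS pH 7.4 containing 1 mM MgCl2, and the crude extract, at 1 mg/mL protein, was exposed to 10 μM compound for 30 min. Aliquots were heated for 3 min across 48°C-58°C, pooled, brought to 0.5% NP-40 at 4°C and spun at 21,000xg for 90 min, with the supernatant taken as soluble protein. TMTpro 16plex LC-MS/MS with equalised channel sums quantified that protein. Values are log-two fold changes in thermal stability relative to solvent controls, taken from duplicates.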

[1] = compound: C/C(=N\NC(=O)C1=CC(=CC=C1)S(=O)(=O)N2CCOCC2)/C3=C(C=CC(=C3)Cl)O
Method in brief: as §1

[2] = compound: C1=CC(=CC=C1C2=NC3=C(N2)C=C(C=C3)C(=O)N)OC4=CC=C(C=C4)Cl
Method in brief: as §1

[3] = compound: C1=CC2=C(C=CC(=C2)/C=C\3/C(=O)NC(=NCC4=CC=CS4)S3)N=C1
Method in brief: as §1

[4] = compound: C1=CC2=NC=CN=C2C=C1/C=C/3\C(=O)NC(=O)S3
Method in brief: as §1

[5] = compound: C1=CC=C(C=C1)C2=NC(=C(N2)C3=CC=NC=C3)C4=CC(=C(C=C4)Cl)O
Method in brief: as §1

[6] = compound: C1=CC=C2C(=C1)C3=NNC4=CC=CC(=C43)C2=O
Method in brief: as §1

[7] = compound: C1CCN(C1)C(=O)NC2=CC=CC(=C2)NC3=NC=C(C(=N3)NCCC4=CN=CN4)Br
Method in brief: as §1

[8] = compound: C1CN(CCC1(CC2=CC=C(C=C2)Cl)N)C3=NC=NC4=C3C=CN4
Method in brief: as §1

IRAK-1-4 Inhibitor I = compound: C1COCCN1CCN2C3=CC=CC=C3N=C2NC(=O)C4=CC(=CC=C4)[N+](=O)[O-] [IRAK-1-4 Inhibitor I]
Method in brief: as §1

Measured: log2 fold change

MTOR (UniProt P42345)
inactive: erlotinib 0.02 | [1] 0.031 | [2] -0.058 | [3] -0.022 | [4] 0.038 | [5] 0.025 | [6] -0.018 | [7] -0.012 | [8] 0.003 | IRAK-1-4 Inhibitor I 0.006

NEK7 (UniProt Q8TDX7)
inactive: erlotinib -0.004 | [1] 0.042 | [2] -0.083 | [3] 0 | [4] 0.01 | [5] 0.053 | [6] 0.103 | [7] 0.011 | [8] -0.005 | IRAK-1-4 Inhibitor I 0.032

MYCBP2 (UniProt O75592)
inactive: erlotinib 0.01 | [1] 0 | [2] 0.031 | [3] 0.008 | [4] -0.008 | [5] 0.031 | [6] -0.023 | [7] 0.004 | [8] 0.03 | IRAK-1-4 Inhibitor I 0.022

NDUFA4 (UniProt O00483)
inactive: erlotinib 0.038 | [1] 0.092 | [2] -0.012 | [3] 0.055 | [4] 0.009 | [5] 0.055 | [6] 0.046 | [7] 0.012 | [8] 0.001 | IRAK-1-4 Inhibitor I -0.01

NOA1 (UniProt Q8NC60)
inactive: erlotinib 0.001 | [1] 0.003 | [2] -0.007 | [3] -0.051 | [4] -0.024 | [5] 0.033 | [6] -0.088 | [7] 0.07 | [8] -0.046 | IRAK-1-4 Inhibitor I -0.032

NARS2 (UniProt Q96I59)
Sequence of UniProt Q96I59 (Q96I59 whole entry, looked up): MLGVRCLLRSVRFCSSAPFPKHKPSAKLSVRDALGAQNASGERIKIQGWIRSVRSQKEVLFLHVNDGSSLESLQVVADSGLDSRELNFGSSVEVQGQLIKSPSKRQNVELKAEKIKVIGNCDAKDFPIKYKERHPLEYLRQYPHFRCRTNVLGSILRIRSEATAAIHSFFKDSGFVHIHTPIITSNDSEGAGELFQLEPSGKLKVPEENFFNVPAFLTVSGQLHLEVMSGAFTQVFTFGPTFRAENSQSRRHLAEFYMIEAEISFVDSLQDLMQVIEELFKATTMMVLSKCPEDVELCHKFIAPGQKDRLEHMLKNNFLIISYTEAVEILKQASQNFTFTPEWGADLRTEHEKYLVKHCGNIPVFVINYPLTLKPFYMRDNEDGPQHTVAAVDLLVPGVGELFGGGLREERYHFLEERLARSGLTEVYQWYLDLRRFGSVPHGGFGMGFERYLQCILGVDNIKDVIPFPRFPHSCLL
inactive: erlotinib -0.027 | [1] -0.034 | [2] -0.045 | [3] 0.031 | [4] 0.022 | [5] -0.021 | [6] -0.04 | [7] 0.027 | [8] -0.027 | IRAK-1-4 Inhibitor I -0.088

NUDT4 isoform 2 (UniProt Q9NZJ9)
inactive: erlotinib 0.023 | [1] 0.015 | [2] 0.05 | [3] -0.048 | [4] 0.015 | [5] -0.007 | [6] -0.005 | [7] -0.069 | [8] 0.032 | IRAK-1-4 Inhibitor I -0.006

PAIP2 (UniProt Q9BPZ3)
Sequence of UniProt Q9BPZ3 (Q9BPZ3 whole entry, looked up): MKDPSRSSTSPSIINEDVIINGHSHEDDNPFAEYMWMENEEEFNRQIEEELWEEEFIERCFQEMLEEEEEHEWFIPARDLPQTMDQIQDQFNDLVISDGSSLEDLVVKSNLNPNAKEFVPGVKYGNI
inactive: erlotinib 0.044 | [1] 0.041 | [2] -0.016 | [3] -0.01 | [4] 0.004 | [5] -0.054 | [6] -0.053 | [7] -0.044 | [8] 0.022 | IRAK-1-4 Inhibitor I 0.017

NEDD8 (UniProt Q15843)
inactive: erlotinib 0.018 | [1] -0.019 | [2] 0 | [3] 0.031 | [4] -0.047 | [5] 0.011 | [6] -0.053 | [7] 0.026 | [8] 0.07 | IRAK-1-4 Inhibitor I 0

OARD1 (UniProt Q9Y530)
inactive: erlotinib 0.002 | [1] -0.1 | [2] 0.008 | [3] 0.028 | [4] -0.019 | [5] -0.015 | [6] -0.031 | [7] -0.036 | [8] 0.041 | IRAK-1-4 Inhibitor I -0.01

NCOR2 (UniProt C9J0Q5)
inactive: erlotinib 0.044 | [1] 0.033 | [2] 0.04 | [3] -0.082 | [4] -0.008 | [5] 0.054 | [6] -0.173 | [7] -0.002 | [8] 0.049 | IRAK-1-4 Inhibitor I 0.032

MRPS31 (UniProt Q92665)
inactive: erlotinib -0.015 | [1] -0.042 | [2] 0.056 | [3] 0.042 | [4] -0.021 | [5] -0.028 | [6] -0.048 | [7] -0.022 | [8] 0.02 | IRAK-1-4 Inhibitor I 0.005

NEBL (UniProt O76041)
Sequence of UniProt O76041 (O76041 whole entry, looked up): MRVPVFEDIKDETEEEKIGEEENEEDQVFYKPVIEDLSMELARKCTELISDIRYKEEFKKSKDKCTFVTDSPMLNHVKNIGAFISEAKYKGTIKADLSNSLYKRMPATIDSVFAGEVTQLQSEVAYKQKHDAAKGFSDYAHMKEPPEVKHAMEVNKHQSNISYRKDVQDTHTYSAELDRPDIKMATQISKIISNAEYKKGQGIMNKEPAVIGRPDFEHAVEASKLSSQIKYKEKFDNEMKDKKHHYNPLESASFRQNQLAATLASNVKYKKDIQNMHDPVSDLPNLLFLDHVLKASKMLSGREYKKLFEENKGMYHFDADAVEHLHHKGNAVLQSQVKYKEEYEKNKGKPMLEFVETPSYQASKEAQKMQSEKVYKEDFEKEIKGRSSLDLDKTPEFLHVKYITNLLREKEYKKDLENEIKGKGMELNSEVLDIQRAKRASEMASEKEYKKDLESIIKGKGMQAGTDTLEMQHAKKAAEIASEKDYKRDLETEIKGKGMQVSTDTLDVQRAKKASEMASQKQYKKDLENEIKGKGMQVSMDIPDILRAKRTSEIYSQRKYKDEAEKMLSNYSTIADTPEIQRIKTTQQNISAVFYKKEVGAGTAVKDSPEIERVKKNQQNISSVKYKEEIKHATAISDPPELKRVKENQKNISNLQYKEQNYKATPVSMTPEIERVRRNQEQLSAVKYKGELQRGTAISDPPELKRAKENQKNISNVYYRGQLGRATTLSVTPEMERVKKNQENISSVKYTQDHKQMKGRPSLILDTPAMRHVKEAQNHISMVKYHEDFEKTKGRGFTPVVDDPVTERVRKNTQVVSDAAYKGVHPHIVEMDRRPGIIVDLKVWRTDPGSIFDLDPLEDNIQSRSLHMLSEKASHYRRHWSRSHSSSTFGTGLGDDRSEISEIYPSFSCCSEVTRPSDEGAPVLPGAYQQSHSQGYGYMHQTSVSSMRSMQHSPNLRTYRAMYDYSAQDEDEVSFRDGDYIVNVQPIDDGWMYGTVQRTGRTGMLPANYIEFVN
inactive: erlotinib -0.014 | [1] -0.028 | [2] 0.05 | [3] 0.015 | [4] -0.048 | [5] 0.001 | [6] -0.082 | [7] -0.087 | [8] 0.013 | IRAK-1-4 Inhibitor I 0.054

MYOM1 (UniProt P52179)
inactive: erlotinib -0.015 | [1] 0.033 | [2] -0.062 | [3] -0.228 | [4] -0.076 | [5] -0.009 | [6] 0.098 | [7] -0.023 | [8] 0.142
active: IRAK-1-4 Inhibitor I 0.503

NUP210 (UniProt Q8TEM1)
inactive: erlotinib -0.018 | [1] -0.019 | [2] -0.049 | [3] 0.036 | [4] -0.004 | [5] -0.046 | [6] -0.157 | [7] -0.008 | [8] -0.001 | IRAK-1-4 Inhibitor I -0.009

PARD3 (UniProt Q8TEW0)
inactive: erlotinib 0.1 | [1] -0.288 | [2] 0.051 | [3] -0.146 | [4] -0.029 | [5] 0.021 | [6] 0.007 | [7] 0.067 | [8] 0.017 | IRAK-1-4 Inhibitor I 0.028

OPA1 isoform 2 (UniProt O60313)
Sequence of UniProt O60313 (O60313 whole entry, looked up): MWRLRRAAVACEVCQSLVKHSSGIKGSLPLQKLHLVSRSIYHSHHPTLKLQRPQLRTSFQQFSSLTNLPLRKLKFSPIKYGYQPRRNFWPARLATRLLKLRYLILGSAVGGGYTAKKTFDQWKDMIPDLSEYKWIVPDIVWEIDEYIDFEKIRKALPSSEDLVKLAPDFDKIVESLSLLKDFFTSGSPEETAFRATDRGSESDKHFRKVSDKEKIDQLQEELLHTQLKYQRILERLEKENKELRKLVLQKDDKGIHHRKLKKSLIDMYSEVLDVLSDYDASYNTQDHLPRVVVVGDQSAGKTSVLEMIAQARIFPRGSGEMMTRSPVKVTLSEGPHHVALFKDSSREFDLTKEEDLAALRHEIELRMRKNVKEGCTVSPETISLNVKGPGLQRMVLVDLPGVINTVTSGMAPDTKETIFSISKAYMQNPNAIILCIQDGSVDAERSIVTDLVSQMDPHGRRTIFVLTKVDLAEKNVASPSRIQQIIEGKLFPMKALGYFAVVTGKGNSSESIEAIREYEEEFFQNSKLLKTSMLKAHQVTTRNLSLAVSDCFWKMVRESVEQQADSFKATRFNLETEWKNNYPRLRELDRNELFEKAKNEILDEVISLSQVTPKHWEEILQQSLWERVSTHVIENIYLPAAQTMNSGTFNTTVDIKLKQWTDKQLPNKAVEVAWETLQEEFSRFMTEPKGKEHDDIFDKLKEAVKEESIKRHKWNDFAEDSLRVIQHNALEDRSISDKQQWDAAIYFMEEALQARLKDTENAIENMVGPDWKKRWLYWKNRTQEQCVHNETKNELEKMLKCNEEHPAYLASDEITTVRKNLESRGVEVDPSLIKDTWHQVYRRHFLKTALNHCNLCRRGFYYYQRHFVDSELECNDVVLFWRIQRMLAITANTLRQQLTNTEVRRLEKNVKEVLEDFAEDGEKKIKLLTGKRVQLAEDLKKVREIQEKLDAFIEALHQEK
inactive: erlotinib 0.003 | [1] 0.03 | [2] -0.078 | [3] 0.024 | [4] 0.01 | [5] -0.022 | [6] -0.026 | [7] -0.015 | [8] 0.021 | IRAK-1-4 Inhibitor I 0.003

MSH3 (UniProt P20585)
inactive: erlotinib -0.046 | [1] -0.021 | [2] 0.042 | [3] 0.011 | [4] -0.025 | [5] 0.007 | [6] -0.026 | [7] -0.038 | [8] 0.058 | IRAK-1-4 Inhibitor I 0.004

MTCH2 (UniProt Q9Y6C9)
Sequence of UniProt Q9Y6C9 (Q9Y6C9 whole entry, looked up): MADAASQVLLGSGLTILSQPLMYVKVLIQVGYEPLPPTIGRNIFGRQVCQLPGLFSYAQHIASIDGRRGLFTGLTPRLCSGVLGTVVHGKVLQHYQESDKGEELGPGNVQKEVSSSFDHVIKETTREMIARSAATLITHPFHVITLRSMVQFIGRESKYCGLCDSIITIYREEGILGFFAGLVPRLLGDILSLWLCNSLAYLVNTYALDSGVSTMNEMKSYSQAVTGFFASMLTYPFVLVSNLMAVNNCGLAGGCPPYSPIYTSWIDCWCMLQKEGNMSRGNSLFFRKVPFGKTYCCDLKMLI
inactive: erlotinib 0.004 | [1] 0.051 | [2] -0.081 | [3] -0.032 | [4] -0.06 | [5] -0.004 | [6] -0.031 | [7] -0.033 | [8] -0.011 | IRAK-1-4 Inhibitor I 0.027

NFKBIB (UniProt Q15653)
inactive: erlotinib 0.113 | [1] -0.135 | [2] 0 | [3] 0.03 | [4] 0.025 | [5] -0.026 | [6] 0.06 | [7] 0.016 | [8] -0.008 | IRAK-1-4 Inhibitor I 0.052

ORC5 (UniProt O43913)
Sequence of UniProt O43913 (O43913 whole entry, looked up): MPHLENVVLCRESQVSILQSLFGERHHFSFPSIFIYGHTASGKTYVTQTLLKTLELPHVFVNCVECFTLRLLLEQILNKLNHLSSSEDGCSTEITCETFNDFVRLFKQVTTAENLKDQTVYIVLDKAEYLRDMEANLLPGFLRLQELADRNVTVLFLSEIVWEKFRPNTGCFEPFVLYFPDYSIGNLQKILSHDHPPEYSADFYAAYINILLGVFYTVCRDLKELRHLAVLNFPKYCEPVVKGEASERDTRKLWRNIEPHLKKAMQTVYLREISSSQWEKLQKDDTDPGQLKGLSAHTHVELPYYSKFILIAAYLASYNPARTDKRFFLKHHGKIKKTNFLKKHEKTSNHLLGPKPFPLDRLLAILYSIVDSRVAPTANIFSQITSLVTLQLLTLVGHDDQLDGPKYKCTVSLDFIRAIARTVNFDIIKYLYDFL
inactive: erlotinib 0.014 | [1] 0.021 | [2] -0.017 | [3] 0.003 | [4] 0.045 | [5] 0.029 | [6] -0.016 | [7] -0.085 | [8] -0.061 | IRAK-1-4 Inhibitor I -0.068

NUP93 (UniProt Q8N1F7)
inactive: erlotinib 0.025 | [1] 0.058 | [2] -0.042 | [3] 0.021 | [4] 0.032 | [5] -0.022 | [6] -0.049 | [7] 0.002 | [8] 0.015 | IRAK-1-4 Inhibitor I -0.022

NADK2 (UniProt Q4G0N4)
Sequence of UniProt Q4G0N4 (Q4G0N4 whole entry, looked up): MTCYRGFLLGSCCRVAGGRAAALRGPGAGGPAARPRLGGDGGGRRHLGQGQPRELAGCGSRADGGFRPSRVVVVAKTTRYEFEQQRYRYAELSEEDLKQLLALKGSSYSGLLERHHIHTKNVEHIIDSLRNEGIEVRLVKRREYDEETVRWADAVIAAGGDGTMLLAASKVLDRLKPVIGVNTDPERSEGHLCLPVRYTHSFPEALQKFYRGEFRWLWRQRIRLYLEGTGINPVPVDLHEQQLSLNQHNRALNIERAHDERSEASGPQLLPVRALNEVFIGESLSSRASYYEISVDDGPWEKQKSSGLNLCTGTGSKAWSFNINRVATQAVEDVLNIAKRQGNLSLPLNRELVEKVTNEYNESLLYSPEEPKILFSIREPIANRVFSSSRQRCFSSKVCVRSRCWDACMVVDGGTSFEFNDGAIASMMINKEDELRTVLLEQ
inactive: erlotinib 0.005 | [1] -0.024 | [2] 0.011 | [3] 0.104 | [4] -0.026 | [5] -0.003 | [6] -0.017 | [7] -0.019 | [8] 0.031 | IRAK-1-4 Inhibitor I 0.025

NELFA (UniProt Q9H3P2)
inactive: erlotinib -0.04 | [1] -0.018 | [2] 0.002 | [3] 0.047 | [4] 0.007 | [5] 0.007 | [6] -0.009 | [7] 0.011 | [8] -0.001 | IRAK-1-4 Inhibitor I -0.017

MTA2 (UniProt O94776)
inactive: erlotinib -0.025 | [1] -0.017 | [2] 0.019 | [3] 0.013 | [4] -0.012 | [5] -0.015 | [6] -0.023 | [7] -0.007 | [8] 0.021 | IRAK-1-4 Inhibitor I -0.005

NAT1 (UniProt P18440)
Sequence of UniProt P18440 (P18440 whole entry, looked up): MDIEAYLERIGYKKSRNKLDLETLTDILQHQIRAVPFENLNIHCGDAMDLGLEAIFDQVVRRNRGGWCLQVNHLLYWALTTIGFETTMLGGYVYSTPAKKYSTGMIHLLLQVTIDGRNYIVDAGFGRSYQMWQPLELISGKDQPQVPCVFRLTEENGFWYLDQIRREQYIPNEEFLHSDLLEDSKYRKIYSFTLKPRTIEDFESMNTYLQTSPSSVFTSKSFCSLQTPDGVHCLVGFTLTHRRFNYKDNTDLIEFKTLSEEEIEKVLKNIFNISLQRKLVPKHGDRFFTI
inactive: erlotinib 0.001 | [1] -0.011 | [2] -0.007 | [3] -0.136 | [4] -0.015 | [5] -0.011 | [7] -0.021 | [8] 0.035 | IRAK-1-4 Inhibitor I -0.013
active: [6] 0.528

OCRL (UniProt Q01968)
inactive: erlotinib -0.057 | [1] -0.031 | [2] 0.04 | [3] 0.085 | [4] -0.012 | [5] 0.054 | [6] -0.1 | [7] 0.02 | [8] 0.055 | IRAK-1-4 Inhibitor I 0.068

NFIC (UniProt P08651)
inactive: erlotinib 0.014 | [1] 0.063 | [2] -0.044 | [3] 0.025 | [4] 0.001 | [5] -0.084 | [6] -0.082 | [7] -0.016 | [8] -0.032 | IRAK-1-4 Inhibitor I 0.052

NCAPG (UniProt Q9BPX3)
inactive: erlotinib -0.008 | [1] -0.018 | [2] -0.004 | [3] -0.01 | [4] -0.007 | [5] 0.006 | [6] -0.026 | [7] 0.002 | [8] 0.013 | IRAK-1-4 Inhibitor I -0.011

PANK1 (UniProt Q8TE04)
inactive: erlotinib -0.003 | [1] -0.048 | [2] 0.033 | [3] 0.026 | [4] 0.098 | [5] 0.015 | [6] -0.069 | [7] -0.036 | [8] 0.054 | IRAK-1-4 Inhibitor I -0.061

MTHFD1, A0A384N5Y3
Sequence of MTHFD1, A0A384N5Y3 (A0A384N5Y3 whole entry, looked up): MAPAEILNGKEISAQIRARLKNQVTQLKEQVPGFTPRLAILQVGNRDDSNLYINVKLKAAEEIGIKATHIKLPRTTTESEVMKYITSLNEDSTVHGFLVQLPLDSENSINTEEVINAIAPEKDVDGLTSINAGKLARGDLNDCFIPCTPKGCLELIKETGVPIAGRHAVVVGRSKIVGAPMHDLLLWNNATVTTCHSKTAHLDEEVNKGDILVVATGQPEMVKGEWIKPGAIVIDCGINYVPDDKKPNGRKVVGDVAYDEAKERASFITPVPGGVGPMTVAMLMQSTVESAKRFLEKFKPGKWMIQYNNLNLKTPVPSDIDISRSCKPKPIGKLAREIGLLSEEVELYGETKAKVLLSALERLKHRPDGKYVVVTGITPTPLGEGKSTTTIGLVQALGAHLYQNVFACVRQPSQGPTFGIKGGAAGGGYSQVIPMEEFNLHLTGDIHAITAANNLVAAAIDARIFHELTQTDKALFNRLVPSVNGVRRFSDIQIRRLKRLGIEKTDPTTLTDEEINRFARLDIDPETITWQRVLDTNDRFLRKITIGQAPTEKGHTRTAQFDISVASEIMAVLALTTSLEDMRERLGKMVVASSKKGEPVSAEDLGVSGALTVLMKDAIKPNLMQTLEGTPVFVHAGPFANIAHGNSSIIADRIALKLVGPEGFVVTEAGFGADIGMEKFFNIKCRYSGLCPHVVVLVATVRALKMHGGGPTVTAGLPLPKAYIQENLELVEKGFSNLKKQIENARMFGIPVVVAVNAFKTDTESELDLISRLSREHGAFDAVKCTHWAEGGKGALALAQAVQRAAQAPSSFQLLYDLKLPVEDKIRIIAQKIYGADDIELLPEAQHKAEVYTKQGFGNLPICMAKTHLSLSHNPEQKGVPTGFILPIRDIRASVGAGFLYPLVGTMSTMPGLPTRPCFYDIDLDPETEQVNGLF
inactive: erlotinib 0.024 | [1] 0.041 | [2] -0.004 | [3] 0.04 | [4] 0.029 | [5] 0.02 | [6] -0.039 | [7] 0.021 | [8] 0.015 | IRAK-1-4 Inhibitor I 0.002
